Molecules are shown by their SMILES. Compounds without any hit were thinned out: in the full panel of roughly 83,000, 20% have a hit.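 Negative percent growth values reflect cell death: -40 means 40% of the cells present at the start died, and -100 means all died.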 Values without a mark were called inactive. Active and inactive are the calls of the source. How the source made its calls: active means growth percent below 10; inactive means the rest.

In this experiment the test system is MDA-MB-468 breast. Put plainly: NCI-60 one-dose screen, 48 h (100 = growth as untreated, 0 = no growth, -100 = all killed). As to conditions: 10 µM unless noted.
For the molecule `Cc1nc2c(nnn2-c2ccccc2)c2nc(-c3ccccc3)oc(=O)c12`, the growth was 110%.

On to `CC1=NC(=S)NC(c2ccccc2)/C1=C1/CC(c2ccccc2O)NN1` (centres undefined), for which the growth was 107%.

With `CC(C)C[C@H](NC(=O)Cn1ccc(NCc2ccccc2)cc1=O)B(O)O`, the growth was -41.2% (active).

For `C#Cc1nc(C2=C(C)C(OC(=O)CCC(=O)O)CC2)cs1` (centres undefined), the growth is 99.6%.

For the origin of these results see PubChem BioAssay (NCI).
